Data as given in PubChem BioAssay (EPA / NIEHS).
Values joined by “and” are separate entries in the source; they are usually repeats but may differ in a detail not shown here. Identical values can stand only once. Some compounds were tested as several samples or in several runs, with calls that do not always agree. Active and inactive are the calls of the source. How the source made its calls: active means hit-call score of the fitted dose curve at least 0.9, where 1 is the maximum; inactive means score below 0.9.

Tests used:
[1] = read-out: Matrix Metallopeptidase 1 (MMP1), MMP1 (gene 4312); experiment: BSK_MyoF_MMP1: BioMAP Diversity Plus: MyoF Assay for Matrix Metallopeptidase 1 (MMP1) Biomarker Activity (AID 2284268); details: primary human lung fibroblasts
Outline: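 Human lung fibroblasts (MyoF system) exposed to chemical for 24 h in 96-well format; MMP1 biomarker quantified by ELISA, with activity fitted in the positive direction relative to DMSO baseline.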

[2] = read-out: TIMP metallopeptidase inhibitor 1 (TIMP1), TIMP1 (gene 7076); experiment: BSK_MyoF_TIMP1: BioMAP Diversity Plus: MyoF Assay for TIMP metallopeptidase inhibitor 1 (TIMP1) Biomarker Activity (AID 2284269); details: primary human lung fibroblasts
Outline: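 TIMP-1 levels were determined by ELISA in human lung fibroblasts treated for 24 h. DMSO served as negative control and baseline for upward curve fitting.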

[3] = read-out: Matrix Metallopeptidase 3 (MMP3), MMP3 (gene 4314); experiment: BSK_BF4T_MMP3: BioMAP Diversity Plus: BF4T Assay for Matrix Metallopeptidase 3 (MMP3) Biomarker Activity (AID 2284271); details: primary human bronchial epithelial cells with fibroblasts
Outline: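 MMP-3 level read by ELISA after 24 h chemical exposure of bronchial epithelial cell/dermal fibroblast co-cultures, fitted upward relative to DMSO. Parallel cultures stained with 0.1% SRB after TCA fixation gauge overt cytotoxicity.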

[4] = read-out: Tissue plasminogen activator (tPA), PLAT (gene 5327); experiment: BSK_BF4T_tPA: BioMAP Diversity Plus: BF4T Assay for Tissue plasminogen activator (tPA) Biomarker Activity (AID 2284272); details: primary human bronchial epithelial cells with fibroblasts
Outline: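 tPA level quantified by ELISA at 24 h post-treatment in bronchial epithelial/dermal fibroblast co-cultures, gain of signal scored against DMSO baseline. Parallel cultures stained with 0.1% SRB (560 nm) to flag overt cytotoxicity.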

[5] = BSK_BF4T_SRB: Viability Assessment in the BioMAP Diversity Plus: BF4T Assay (AID 2284274); details: primary human bronchial epithelial cells with fibroblasts
Outline: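 Cytotoxicity measured as total protein: cells fixed with 10% TCA, stained with 0.1% SRB, read at 560 nm. Bronchial epithelial/dermal fibroblast co-culture, 24 h after dosing, with positive-direction fitting relative to DMSO.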

[6] = read-out: urokinase Plasminogen Activator (uPA), PLAU (gene 5328); experiment: BSK_BF4T_uPA: BioMAP Diversity Plus: BF4T Assay for urokinase Plasminogen Activator (uPA) Biomarker Activity (AID 2284275); details: primary human bronchial epithelial cells with fibroblasts
Outline: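 uPA levels measured by ELISA at 24 hours in BF4T cultures (bronchial epithelial cells plus dermal fibroblasts) and compared with DMSO; cytotoxicity tracked in parallel cultures by sulforhodamine B staining.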

[7] = read-out: Matrix Metallopeptidase 9 (MMP9), MMP9 (gene 4318); experiment: BSK_BF4T_MMP9: BioMAP Diversity Plus: BF4T Assay for Matrix Metallopeptidase 9 (MMP9) Biomarker Activity (AID 2284276); details: primary human bronchial epithelial cells with fibroblasts
Outline: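 MMP-9 levels were measured by ELISA after 24 h exposure of bronchial epithelial cell/dermal fibroblast co-cultures, with DMSO as baseline. Parallel cultures were stained with 0.1% SRB after TCA fixation, read at 560 nm, to flag overt cytotoxicity.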

[8] = read-out: Interleukin-8 (IL8), CXCL8 (gene 3576); experiment: BSK_IMphg_IL8: BioMAP Diversity Plus: IMphg Assay for Interleukin-8 (IL8) Biomarker Activity (AID 2284277); details: primary human endothelial cells with macrophages
Outline: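 IL-8 levels were measured by ELISA 24 h after dosing in primary human venular endothelial cell–macrophage cultures, referenced to DMSO; parallel SRB staining monitored overt cytotoxicity.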

[9] = read-out: Intercellular Adhesion Molecule 1 (ICAM1), ICAM1 (gene 3383); experiment: BSK_BE3C_ICAM1: BioMAP Diversity Plus: BE3C Assay for Intercellular Adhesion Molecule 1 (ICAM1) Biomarker Activity (AID 2284278); details: primary human bronchial epithelial cells;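 further: cell-surface ICAM-1 protein level quantified by ELISA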
Outline: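 ICAM-1 quantified by ELISA and fitted against DMSO baseline, 24 h post-dosing in BE3C cultures of primary human lung bronchial epithelial cells. Cytotoxicity checked in parallel cultures by total protein SRB staining.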

[10] = read-out: Interferon-inducible T-cell alpha chemoattractant (ITAC), CXCL11 (gene 6373); experiment: BSK_BE3C_ITAC: BioMAP Diversity Plus: BE3C Assay for Interferon-inducible T-cell alpha chemoattractant (ITAC) Biomarker Activity (AID 2284279); details: primary human bronchial epithelial cells
Outline: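 The assay measures I-TAC levels by ELISA in human primary bronchial epithelial cell cultures 24 hours after chemical treatment. Values reflect signal increase over the DMSO baseline.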

[11] = read-out: Interleukin-8 (IL8), CXCL8 (gene 3576); experiment: BSK_BE3C_IL8: BioMAP Diversity Plus: BE3C Assay for Interleukin-8 (IL8) Biomarker Activity (AID 2284280); details: primary human bronchial epithelial cells
Outline: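 Dose human bronchial epithelial cells with chemical; incubate 24 h; quantify IL-8 by ELISA; fit response upward versus DMSO controls.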

KRT18 (gene 3875) = experiment: BSK_BE3C_Keratin818: BioMAP Diversity Plus: BE3C Assay for Keratin 818 Biomarker Activity (AID 2284282); details: primary human bronchial epithelial cells
Outline: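 ELISA readout of Keratin 8/18 in human primary bronchial epithelial cultures after 24 h chemical exposure, DMSO baseline. Parallel SRB staining (0.1%, TCA-fixed, 560 nm) served as cytotoxicity check.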

[12] = read-out: Matrix Metallopeptidase 9 (MMP9), MMP9 (gene 4318); experiment: BSK_BE3C_MMP9: BioMAP Diversity Plus: BE3C Assay for Matrix Metallopeptidase 9 (MMP9) Biomarker Activity (AID 2284283); details: primary human bronchial epithelial cells
Outline: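 MMP9 is measured by ELISA after a 24 h compound exposure of primary human bronchial epithelial cultures. Parallel SRB staining gives overt cytotoxicity. Values fitted in the positive direction against DMSO.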

[13] = read-out: Plasminogen activator inhibitor-1 (PAI1), SERPINE1 (gene 5054); experiment: BSK_CASM3C_PAI1: BioMAP Diversity Plus: CASM3C Assay for Plasminogen activator inhibitor-1 (PAI1) Biomarker Activity (AID 2284284); details: primary human coronary artery smooth muscle cells;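 further: PAI-1 protein level measured by ELISA 24 h after dosing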
[14] = read-out: Monocyte Chemoattractant Protein-1 (MCP1), CCL2 (gene 6347); experiment: BSK_hDFCGF_MCP1: BioMAP Diversity Plus: hDFCGF Assay for Monocyte Chemoattractant Protein-1 (MCP1) Biomarker Activity (AID 2284285); details: primary human foreskin fibroblasts
Outline: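 MCP-1 ELISA readout was taken 24 hours after dosing primary human dermal fibroblasts in the hDFCGF system, with DMSO as baseline. Parallel sulforhodamine B staining of total protein tracked overt cytotoxicity.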

[15] = read-out: Vascular cell adhesion molecule 1 (VCAM1), VCAM1 (gene 7412); experiment: BSK_IMphg_VCAM1: BioMAP Diversity Plus: IMphg Assay for Vascular cell adhesion molecule 1 (VCAM1) Biomarker Activity (AID 2284286); details: primary human endothelial cells with macrophages
Outline: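 ELISA read-out of VCAM-1 on venular endothelial cell/macrophage co-cultures at 24 h post-treatment, with DMSO as baseline and positive-direction fitting. Parallel sulforhodamine B total-protein staining (560 nm) served as the overt cytotoxicity measure.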

[16] = read-out: Intercellular Adhesion Molecule 1 (ICAM1), ICAM1 (gene 3383); experiment: BSK_hDFCGF_ICAM1: BioMAP Diversity Plus: hDFCGF Assay for Intercellular Adhesion Molecule 1 (ICAM1) Biomarker Activity (AID 2284287); details: primary human foreskin fibroblasts
Outline: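 ICAM-1 ELISA readout 24 h after dosing, DMSO as baseline, in human dermal foreskin fibroblast cultures. Cytotoxicity checked in parallel wells by SRB staining (0.1% SRB, 10% TCA fixation, 560 nm).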

CD40, CD40 (gene 958) = experiment: BSK_IMphg_CD40: BioMAP Diversity Plus: IMphg Assay for CD40 Biomarker Activity (AID 2284288); details: primary human endothelial cells with macrophages
Outline: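 ELISA read-out of cell-surface CD40 at 24 h in human venular endothelial cell/macrophage co-cultures. Activity fitted in the positive direction against DMSO; parallel SRB staining (560 nm) gauges overt cytotoxicity.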

[17] = read-out: TIMP metallopeptidase inhibitor 2 (TIMP2), TIMP2 (gene 7077); experiment: BSK_hDFCGF_TIMP2: BioMAP Diversity Plus: hDFCGF Assay for TIMP metallopeptidase inhibitor 2 (TIMP2) Biomarker Activity (AID 2284289); details: primary human foreskin fibroblasts
Outline: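 Primary human foreskin fibroblasts in the hDFCGF system, dosed for 24 h; TIMP-2 level measured by ELISA, fitted in the positive direction against DMSO; cytotoxicity checked in parallel by sulforhodamine B total protein staining.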

[18] = read-out: Macrophage colony-stimulating factor (MCSF), CSF1 (gene 1435); experiment: BSK_IMphg_MCSF: BioMAP Diversity Plus: IMphg Assay for Macrophage colony-stimulating factor (MCSF) Biomarker Activity (AID 2284293); details: primary human endothelial cells with macrophages
Outline: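 M-CSF was measured by ELISA in human venular endothelial cell/macrophage co-cultures dosed for 24 hours. Sulforhodamine B staining of parallel cultures assessed cytotoxicity; data fitted against DMSO baseline.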

Measured: AC50

CCOP(=S)(NC(C)C)Oc1ccccc1C(=O)OC(C)C (stereo unspecified)
inactive: [1] | [2]

O=S(=O)(F)C(F)(F)C(F)(F)C(F)(F)C(F)(F)C(F)(F)C(F)(F)C(F)(F)C(F)(F)F
inactive: [1] | [2] | [3] | [4] | [5] | [6] | [7] | [8] | [9] | [10] | [11] | KRT18 (gene 3875) | [12] | [13] | [14] | [15] | [16] | CD40, CD40 (gene 958) | [17] | [18]

O=S1(=O)OCC2C(CO1)C1(Cl)C(Cl)=C(Cl)C2(Cl)C1(Cl)Cl (stereo unspecified)
inactive: [1] | [2]

CCOP(=S)(S)OCC
inactive: [1] | [2]

COP(=O)(CCC(=O)NCO)OC
inactive: [9] | [10] | [11] | KRT18 (gene 3875) | [12] | [13] | [14] | [16] | [17]

Cc1ccc2c(c1N)C(=O)c1ccccc1C2=O
inactive: [1] | [2]

O=C(O)C=CC(F)(C(F)(F)F)C(F)(F)F
inactive: [1] | [2] | [3] | [4] | [5] | [6] | [7] | [8] | [9] | [10] | [11] | KRT18 (gene 3875) | [12] | [13] | [14] | [15] | [16] | CD40, CD40 (gene 958) | [17] | [18]

CCOP(=S)(OCC)SCS(=O)(=O)CC
inactive: [1] | [2]

O=c1ssc(Cl)c1Cl
active: [1] 20 µM | [2] 7.43 µM

OCC(F)(F)OC(F)(F)C(F)(F)OC(F)(F)C(F)(F)OC(F)(F)CO
inactive: [1] | [2] | [3] | [5] | [6] | [7] | [8] | [9] | [10] | [11] | KRT18 (gene 3875) | [12] | [13] | [15] | [16] | CD40, CD40 (gene 958) | [17] | [18]
active: [4] 30 µM and 24 µM | [10] 30 µM | [14] 30 µM and 23.7 µM | [16] 33.8 µM | CD40, CD40 (gene 958) 30 µM | [17] 8.46 µM | [18] 24.7 µM
